An excerpt weighted towards active compounds, which were near 20% of everything screened.
CHX counter = counter-screen hit for Shiga toxin inhibitors, cycloheximide | AID 2314 | cell reporter, cycloheximide protein synthesis inhibition counterscreen | 12% of 300,000 active | max response, %; in the data active means max response mostly above about 13%, no sharp cut-off; inactive means mostly below about 14%; further: read at 38.3 µM for the half of the compounds with a filed dose; 0% is about no effect
Shiga toxin inh = Shiga toxin inhibition; Vero cells, Shiga toxin protein synthesis inhibition reporter; inhibition, % at 38.7 µM; 9.2% of 290,000 active; AID 2315; in the data active means inhibition mostly above about 28%, no sharp cut-off; inactive means mostly below about 43%; further: 0% is about no effect
Pf growth 48h = inhibits P. falciparum growth in the first generation, 48 h; P. falciparum luciferase growth in erythrocytes, 48 h; Potency, µM (titrated, usually from 28.7 µM), for the others: at the top dose activity change, negative = inhibition, hits mostly inhibitors; 5.9% of 310,000 active; AID 504832; further: potency means the concentration at half of the fitted maximal effect; on the % scale 0 is the no-effect control and ±100 the full control effect
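Luciferase-expressing P. falciparum in infected erythrocytes (2% hematocrit, 0.1% parasitemia final) in RPMI 1640/0.5% Albumax were exposed to compound for 48 hours at 37 C, 5% CO2; growth read as luminescence.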
HCMV antiviral = inhibitors of human cytomegalovirus. HFF cells, HCMV-luciferase reporter, 72 h; hits give low values. activity change, negative = inhibition, % at 57.5 µM. 4.5% of 410,000 active. AID 1259415; in the data active means activity change below about -60%; inconclusive means no clear call, values can overlap the other calls; inactive means above about -39%; further: on the % scale 0 is the no-effect control and ±100 the full control effect
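Screen run at 2 compound doses on HFFs infected with reporter HCMV, MOI 1 PFU/cell. Luciferase activity from cell lysates at 72 h post infection gave inhibition relative to buffer-only and Salinomycin wells.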
Pf growth 96h = P. falciparum growth inhibition at 96 hour, primary screen for plastid delayed-death inhibitors; P. falciparum luciferase reporter growth, 96 h; Potency, µM (series often up to 28.7 µM), inactives show top-dose activity change, negative = inhibition, hits mostly inhibitors; 6.9% of 320,000 active; AID 504834; further: potency means the concentration at half of the fitted maximal effect; on the % scale 0 is the no-effect control and ±100 the full control effect
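Two-generation exposure (96 h) targets delayed-death phenotype. Reporter parasites carrying integrated firefly luciferase, in red cells at 2% hematocrit and 0.05% parasitemia final, kept at 37 C, 5% CO2; luminescence loss indicates inhibition.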
Numbers without * were called inactive; i = inactive; ? = inconclusive; nt = no result given; + = active, no number; [ ] = remark or other dose. Unless noted, the call rests on the fitted dose curve; in most records, active means well fitted inhibition curve with a large enough effect; inconclusive means small, poorly fitted or top-dose-only effect, or another doubt; inactive means no such curve, though single readings can be large or run the other way.

SMILES	CHX counter	Shiga toxin inh	Pf growth 48h	HCMV antiviral	Pf growth 96h
COC(=O)CCC(=O)OC1(C)C(=O)C=C2C=C(C3CC3)N(CCc3c[nH]c4ccccc34)C=C2C1=O (centres undefined)	-4	-4	12µM*	26	?
CCOC(=O)C(=CNc1cccnc1Oc1ccc(C)c2c1CCC2)C(=O)OCC	-2	20	12µM*	19	8.3µM*
CC(C)(C)OC(=O)N[C@H]1C=C[C@@H](CC(=O)OCC(F)(F)F)C1	nt	nt	nt	28	nt
CCc1ccc(CNC(=O)CCS(=O)(=O)Cc2ccc(C)cc2)cc1	-9	-10	5%	0	25%
Clc1ccc(-c2cn(-c3ccccc3)c3[n+]2CCS3)cc1	-1	-2	?	-72*	34%[5.75 µM]
O=C(OCc1ccc([N+](=O)[O-])cc1)c1cc2ccccc2oc1=O	nt	nt	nt	25	nt
CCOC(=O)c1ccc(NC(=O)CSc2nnc(-c3ccncc3)n2-c2ccccc2)cc1	nt	nt	nt	3	nt
CCCc1cnc(NCCNCC(O)COc2ccc(Cl)c(Cl)c2)nc1 (centres undefined)	-3	-2	?	-98*	12µM*
CCCCC(=O)Nc1cccc(NC(=O)c2ccc3c(c2)OCO3)c1	14*	12	8%	16	54%
Cc1ccc(C)c(NC(=O)C2CCCN2C(=O)NC2CCCCC2)c1 (centres undefined)	-2	-4	-14%	17	37%
CCCCCCNC(=O)O[C@H]1Cn2c(=O)ccc(=O)n2[C@@H]2CN(S(=O)(=O)c3ccc(C)cc3)C[C@]12O	nt	nt	nt	-89*	nt
CN(/N=C/c1ccc(N(C)C)cc1)C1=NS(=O)(=O)c2ccccc21	-4	1	-16%	-16	-1%
COc1ccc(/C=C2\SC(=S)N(CC3CCCO3)C2=O)cc1 (centres undefined)	20*	13	10%	-24	28%
O=S(=O)(Nc1cccc(Br)c1)c1cccc2nsnc12	-1	-3	19%	32	?
O=C(Nc1ccccc1)c1ccccc1N=Cc1ccccc1O	47*	+	77%	-24	70%
COc1ccc2c(CN3CC=C(c4ccccc4)CC3)cc(=O)oc2c1	29*	22	?	-34	?
COc1cccc(C(C)(O)c2nc(-c3ccc4c(c3)OCO4)cs2)c1 (centres undefined)	nt	nt	nt	-23	nt
COc1cccc2[nH]c3c(N4CCCC(C)C4)ncnc3c12 (centres undefined)	19	40	?	26	?
O=C(NC(=S)Nc1cccc(Cl)c1N1CCCCC1)c1ccco1	2	43	-17%	-32	?
Cc1ccc(C(C)NC(=O)c2ccncc2)c(C)c1 (centres undefined)	8	-5	-19%	-11	18%
CCCCOc1ccc(CC2CCC(=O)NC2=O)cc1 (centres undefined)	13*	3	8%	-1	44%
Cc1nn(C2CCS(=O)(=O)C2)c(Cl)c1/C=C/C(=O)OCC(=O)c1cc(C)n(-c2ccc(F)cc2)c1C (centres undefined)	3	8	15µM*	-86*	?
O=C(NC12CC3CC(CC(C3)C1)C2)c1ccc(-c2ccc(Br)cc2)o1	68*	108*	?	5	?
CCOC(=O)C1CCN(Cc2ccccc2C(F)(F)F)CC1	-1	-16	37%	8	22%
Cc1cn(C)c(CC(=O)N2CCN(c3cccc(Cl)c3)CC2)c1C(=O)O	nt	nt	nt	-1	nt
SMILES	CHX counter	Shiga toxin inh	Pf growth 48h	HCMV antiviral	Pf growth 96h
CCN(CC)C(=O)COc1ccc(-c2nnc(N3CCCCC3)c3ccccc23)cc1	-3	-12	?	-31	2%
COc1ccc(NC(=S)NC(NC(=O)c2ccc(Cl)cc2Cl)C(Cl)(Cl)Cl)c([N+](=O)[O-])c1 (centres undefined)	-3	-8	nt	-17	-17%
CCCC[N+]12CCC(CC1)C(C(=O)c1cccs1)C2 (centres undefined)	-5	-3	10µM*	-10	2.6µM*
COCCn1nnnc1C(c1cc2c(C)cc(C)cc2[nH]c1=O)N1CCCCCC1 (centres undefined)	5	3	12µM*	nt	7%
Cc1cccc(NC(=O)CS(=O)(=O)c2cccc3nsnc23)c1	nt	nt	nt	5	nt
C/C=C(\C)C(=O)N[C@@H](c1ccccc1)[C@@H](O)C(=O)O[C@H]1C[C@@]2(O)[C@@H](OC(=O)c3ccccc3)C3[C@](C)(C(=O)[C@H](OC(C)=O)C(=C1C)C2(C)C)[C@H](O)C[C@H]1OC[C@@]31OC(C)=O (some centres undefined)	3	-4	?	-39	?
CC(C)(C)C(=O)Nc1ccc2c(c1)OCCOCCOc1cc(NC(=O)C(C)(C)C)ccc1OCCOCCO2	-8	13	-17%	-19	42%
COc1ccc(NC(=O)COc2cccc(-n3cnnn3)c2)cc1	-4	-9	29%	?	10µM*
CCCCOCCCn1c(N)c(C(=O)OC(C)COC)c2nc3ccccc3nc21 (centres undefined)	-3	-5	4.7µM*	0	?
CC(C)NS(=O)(=O)c1ccc(OCC(=O)N2CCN(c3ccccc3F)CC2)cc1	nt	nt	nt	27	nt
CC(C)(C)NC(=O)C[C@H]1C[C@H](C(=O)N2CCOCC2)[C@@]2(C)c3[nH]c4ccc(Cl)cc4c3CCN2C1=O	nt	nt	nt	-11	nt
Cc1ccc(C(=O)N2C(=S)C(c3ccc(F)cc3)=NC23CCN(C)CC3)cc1	2	-1	3%	-85*	?
Cc1ccc(-n2nc(C)c3c(C)cc(=O)[nH]c32)cc1	21*	32	63%	105	nt
O=c1c2ccccc2nc(/C=C/c2ccc(O)cc2)n1-c1ccccc1O	17	19	9.3µM*	-39	?
Cc1cc(C(=O)NN=Cc2ccc(OC(=O)c3ccco3)cc2)c(C)o1	nt	nt	nt	14	nt
COc1ccc(/C=C(\NC(=O)c2ccc(OC)c(OC)c2)C(=O)N2CCN(C)CC2)cc1	-4	-8	19%	-3	187%
O=C1CN(S(=O)(=O)c2ccccc2)C[C@H]2[C@H](c3ccc(Br)cc3)[C@H](CO)N12	nt	nt	nt	-24	nt
Cc1n[nH]c(=S)n1Cc1ccccc1	-1	24	13%	-82*	21%
O=C1CCCC/C=C\C[C@H](CC(=O)N(CCO)Cc2ccccc2)C(=O)N[C@@H](c2ccccc2)CO1	nt	nt	nt	-63*	nt
COC(=O)C1=C(c2ccccc2OCc2ccccc2)C[C@@H]2CC[C@H]1N2C(=O)NCc1ccccc1	nt	nt	10µM*	0	4.1µM*
COc1cc2c3c(c1OC)-c1cc(O)ccc1CC3NCC2 (centres undefined)	6	33	-12%	-27	38%
CN(C)C(=O)C1CCC(=O)N1Cc1cccs1 (centres undefined)	9	4	25%	-4	45%
COc1ccc(Cc2c(N)nc(C)nc2N)cc1	-6	5	i	-19	-10%
COc1ccc(C2CC(c3ccccc3OC(C)=O)=NN2C(C)=O)cc1 (centres undefined)	30*	49*	?	90	-6%
Cc1ccc(NC(=O)c2ccc(NS(=O)(=O)c3cccc4cccnc34)cc2)cc1	-3	3	-23%	nt	9%
SMILES	CHX counter	Shiga toxin inh	Pf growth 48h	HCMV antiviral	Pf growth 96h
Cc1cccc(NC(=O)CSc2nnc(NC(=O)Nc3ccccc3)s2)c1C	nt	nt	nt	50	nt
O=C(Nc1ccc2nccnc2c1)c1cnccn1	19*	47*	nt	76	?
CC(C)(C)[C@H](N)C(=O)N[C@H]1CCC2C3CC=C4C[C@@H](O)CC[C@]4(C)C3CC[C@@]21C (some centres undefined)	nt	nt	nt	-99*	nt
COCCCn1c(=O)c2sccc2n2c(CCCC(=O)NCc3ccccc3)nnc12	2	-4	-3%	?	-23%
CCC1Oc2ccccc2N(CC(=O)NC2CCCC2)C1=O (centres undefined)	-1	15	8%	10	-4%
COCCn1c(SCC(=O)Nc2ccc(Cl)c(S(=O)(=O)N(C)C)c2)nc2ccccc21	4	-10	12µM*	1	nt

From PubChem BioAssay
